Assay outcomes (PubChem BioAssay)
NCOA1 inh – SRC1 coactivator transcriptional activity inhibitors, primary screen, cell-based, luminescence; Nuclear receptor coactivator 1 (Homo sapiens), Q15788; actives 0.12% (n = 360,000); HEK293 GAL4-SRC1 luciferase reporter; inhibition, % at 3.6 µM;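 active means inhibition above the campaign mean plus 3 SD, with each screening campaign given its own cutoff, cut at about 60% in these data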
NR2F2 inh – NR2F2 transcriptional activity inhibitors, primary screen, cell-based, luciferase reporter, HEK293T, luminescence; COUP transcription factor 2 (Homo sapiens), P24468; HEK293T NGFI-A luciferase reporter; inhibition, % at 8.6 µM; actives 0.7% (n = 370,000);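 active means inhibition above a per-plate cutoff, mean inhibition of test wells between control levels plus 3 SD, cut at about 38% in these data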;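 further: cells cotransfected with COUP-TFII expression vector driving the NGFI-A reporter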
NCOA3 inh – SRC3 coactivator transcriptional activity inhibitors, primary screen, cell-based, luminescence | Nuclear receptor coactivator 3 (Homo sapiens), Q9Y6Q9 | HEK293 GAL4-SRC3 luciferase reporter | inhibition, % at 3.6 µM | actives 0.17% (n = 360,000) | AID 588352, 2011;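 active means inhibition above a per-campaign cutoff, the mean of all compounds plus 3 SD, cut at about 60% in these data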;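 further: higher means less SRC3-driven luciferase light from the GAL4 reporter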
NCOA2 inhibitor – inhibition of GAL4-SRC2 driven luciferase reporter, primary screen, SRC2 inhibitor project, cell-based, luminescence; Nuclear receptor coactivator 2 (Homo sapiens), Q15596; HEK293 GAL4-SRC2 luciferase reporter; inhibition, % at 9 µM; actives 0.17% (n = 370,000); AID 651957, 2012;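 active means inhibition above the mean inhibition of all tested compounds plus 3 SD, set per campaign, cut at about 52% in these data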
Target sequence (Q15596 whole entry, looked up, the tested form may be a part): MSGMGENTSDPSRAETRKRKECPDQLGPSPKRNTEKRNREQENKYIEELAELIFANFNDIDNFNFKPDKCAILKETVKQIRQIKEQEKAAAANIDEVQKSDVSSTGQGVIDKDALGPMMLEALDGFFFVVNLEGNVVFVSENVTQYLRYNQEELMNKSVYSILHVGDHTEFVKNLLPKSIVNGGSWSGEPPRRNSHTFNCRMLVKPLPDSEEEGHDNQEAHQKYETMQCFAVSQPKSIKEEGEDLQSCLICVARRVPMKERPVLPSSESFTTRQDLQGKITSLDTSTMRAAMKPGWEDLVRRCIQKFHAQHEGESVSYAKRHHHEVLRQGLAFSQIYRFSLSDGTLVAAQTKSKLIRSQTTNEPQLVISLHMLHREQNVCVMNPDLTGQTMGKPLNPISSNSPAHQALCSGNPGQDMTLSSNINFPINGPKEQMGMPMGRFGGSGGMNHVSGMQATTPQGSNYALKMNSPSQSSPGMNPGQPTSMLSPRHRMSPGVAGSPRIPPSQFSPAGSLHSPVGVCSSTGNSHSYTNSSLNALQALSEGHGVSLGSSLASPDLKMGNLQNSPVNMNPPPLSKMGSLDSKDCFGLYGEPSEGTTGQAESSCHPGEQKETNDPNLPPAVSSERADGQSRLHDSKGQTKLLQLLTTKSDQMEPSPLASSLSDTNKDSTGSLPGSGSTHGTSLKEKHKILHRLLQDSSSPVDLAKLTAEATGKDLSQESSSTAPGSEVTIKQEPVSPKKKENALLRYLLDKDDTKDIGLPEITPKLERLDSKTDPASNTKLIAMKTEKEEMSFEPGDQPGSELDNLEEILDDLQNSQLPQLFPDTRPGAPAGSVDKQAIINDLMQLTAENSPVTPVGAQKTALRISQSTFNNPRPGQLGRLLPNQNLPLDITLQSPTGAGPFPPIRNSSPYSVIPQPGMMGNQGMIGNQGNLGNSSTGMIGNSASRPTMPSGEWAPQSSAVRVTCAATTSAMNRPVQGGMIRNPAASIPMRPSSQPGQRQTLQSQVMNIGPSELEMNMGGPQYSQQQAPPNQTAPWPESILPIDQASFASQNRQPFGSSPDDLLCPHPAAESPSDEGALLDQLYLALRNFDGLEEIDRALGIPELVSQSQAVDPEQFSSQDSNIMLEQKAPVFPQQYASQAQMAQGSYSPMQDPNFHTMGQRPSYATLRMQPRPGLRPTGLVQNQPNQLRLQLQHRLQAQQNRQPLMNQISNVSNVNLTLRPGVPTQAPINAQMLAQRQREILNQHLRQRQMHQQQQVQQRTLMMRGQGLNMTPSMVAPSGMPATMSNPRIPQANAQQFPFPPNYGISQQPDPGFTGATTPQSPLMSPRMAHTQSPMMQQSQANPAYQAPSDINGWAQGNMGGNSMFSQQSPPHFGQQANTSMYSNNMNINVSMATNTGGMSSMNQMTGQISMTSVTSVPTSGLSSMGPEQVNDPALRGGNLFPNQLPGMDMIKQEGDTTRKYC
NR5A2 inv ag – LRH-1 (NR5A2) inverse agonists, primary screen, cell-based, luminescence, HEK293T, StAR-luciferase reporter. LRH-1 transfected, 24 h. inhibition, % at 3.6 µM. actives 0.13% (n = 360,000). AID 602396, 2012;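 active means inhibition above the mean inhibition of all tested compounds plus 3 SD, cut at about 73% in these data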
Gli-Sufu block – Gli-Sufu pathway antagonists, primary screen, luciferase luminescence, Sufu-KO-LIGHT cells, uHTS. Sufu-KO-LIGHT fibroblasts, Gli luciferase reporter luminescence. inhibition, % at 5 µM. actives 0.74% (n = 340,000). AID 588413, 2011;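 active means inhibition above about 55%, limit read from the data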
Large screens that a line does not name were inactive. Shown are actives, neighbours in structure and some others; about 1.3% of the full set was active somewhere.

Clc1ccc(SCNc2ccccc2Cl)cc1	NR2F2 inh 39
N=c1c2c(-c3ccccc3)c(-c3ccccc3)n(Cc3ccccc3)c2ncn1CCO	NCOA3 inh 69
Cc1ccc(Nc2cc(C)nn2-c2nc(C)cc(=O)[nH]2)cc1	Gli-Sufu block 92 (no result: NR2F2 inh, NCOA2 inhibitor)
O=C(Nc1ccccc1Cl)N1CCCN(c2nc(-c3ccccc3)ns2)CC1	none
Cc1ccc(NC(=O)[C@H]2CC(=O)O[C@@H]2c2ccccc2)c(C)c1	none (no result: NCOA1 inh, NCOA3 inh, NR5A2 inv ag, Gli-Sufu block)
O=C(Nc1ccc(Cl)c(S(=O)(=O)N2CCCCC2)c1)c1cccnc1	none
Nc1ncnc(N2CCc3ccccc32)c1[N+](=O)[O-]	NCOA1 inh 73, NCOA3 inh 65
NC(=O)CC(NC(=O)c1ccc(Br)cc1)c1ccc(N2CCN(c3ccccc3)CC2)c([N+](=O)[O-])c1 (stereo unspecified)	none
Cc1ccc(S(=O)(=O)N2c3ccccc3C[C@H]2CCC(=O)c2ccccc2)cc1	none (no result: NCOA1 inh, NCOA3 inh, NCOA2 inhibitor, NR5A2 inv ag, Gli-Sufu block)
Cc1c(C)c2cccnc2c2ncccc12	NR5A2 inv ag 87, Gli-Sufu block 92 (no result: NR2F2 inh, NCOA2 inhibitor)
C[n+]1cn(CC(O)COCc2ccccc2)c2ccccc21 (stereo unspecified)	none
COC(=O)c1cc(-c2cc3ccccc3o2)c(=O)n2c1CCC2	none (no result: NCOA1 inh, NCOA3 inh, NR5A2 inv ag, Gli-Sufu block)
CN1OC[C@@H]2CN[C@H](c3ccc(-c4cc5ccccc5o4)cc3)C[C@@H]21	NCOA1 inh 87, NCOA3 inh 87, NR5A2 inv ag 91 (no result: NR2F2 inh, NCOA2 inhibitor, Gli-Sufu block)
CN1CCN(c2ccc([N+](=O)[O-])cc2C(=O)c2ccc(Br)cc2)CC1	none
CN(C)c1ccc(/C=C/c2ccc3ccccc3n2)cc1	NCOA1 inh 62, NCOA3 inh 64 (no result: NR2F2 inh, NCOA2 inhibitor)
O=C(Nc1nc(=O)c2ccccc2s1)c1ccccc1	none
O=C(CCCCCn1c(=S)[nH]c2ccc(N3CCOCC3)cc2c1=O)NCc1ccc2c(c1)OCO2	none
COc1ccc(-c2nnn(CC(=O)N(Cc3ccccc3Cl)C(C(=O)NCC3CCCO3)c3ccco3)n2)cc1OC (stereo unspecified)	NCOA2 inhibitor 95
COc1ccccc1-n1cc([C@@H]2C[C@H]3CN(c4ccccc4)C(=O)[C@]34CCCN24)cn1	NCOA3 inh 64
C=CC(=O)Nc1ccc(Nc2nc(NC3CCC(N(C)C)CC3)nc3c2ncn3C(C)C)cc1 (stereo unspecified)	NCOA1 inh 86, NCOA3 inh 84, NR5A2 inv ag 97 (no result: NR2F2 inh, NCOA2 inhibitor)
COCCN(C(=O)CCl)C(C(=O)NC1CCCCC1)c1ccccc1C (stereo unspecified)	NCOA2 inhibitor 54
Cc1ccc(-n2c(C)c3c(C)nnc(C)c3c2C)cc1C	none
COc1cccc(C(C)(O)c2nc(-c3ccccc3)cs2)c1 (stereo unspecified)	none (no result: Gli-Sufu block)
O=C(Nc1nc(-c2ccccn2)cs1)c1cc(Cl)ccc1[N+](=O)[O-]	Gli-Sufu block 65
COc1ccc(-n2c(C)c(C(C)=O)c3cc(OC(C)=O)ccc32)cc1	NCOA1 inh 62
COc1cc(C=CC(=O)c2cc(OC)c(OC)c(OC)c2)cc(OC)c1OC	NCOA3 inh 64, NCOA2 inhibitor 68
COc1ccccc1/C=C/C(=O)c1c2c(c(C)[nH]c1=O)CCCC2	NCOA3 inh 65, NCOA2 inhibitor 58
COC(=O)c1cc(C)nc2c1C(=O)C(=O)C=C2N1CCOCC1	NCOA1 inh 62, NR2F2 inh 42, NCOA3 inh 71, NCOA2 inhibitor 57
COc1cccc(NS(=O)(=O)c2ccc3c(c2)N(C(C)=O)CCS3)c1	none
CN(CC(=O)Nc1ccccc1Cl)C(=O)c1cccc(S(=O)(=O)N2CCN(c3ccc(F)cc3)CC2)c1	none
COc1cccc2c1C(=O)c1c(O)c3c(c(O)c1C2=O)CC(O)(C(C)=O)CC3OC1CC(O)C(O)C(C)O1 (stereo unspecified)	Gli-Sufu block 55
CCOC(=O)[C@]12CCCC3=C1N(CCC3)C(=O)[C@@H](CC(=O)NCc1cccc(C(F)(F)F)c1)C2	none (no result: NCOA1 inh, NCOA3 inh, NR5A2 inv ag, Gli-Sufu block)
Cc1ccc2cc(CN(Cc3ccco3)S(=O)(=O)c3c(C)ccc4nsnc34)c(=O)[nH]c2c1	NCOA2 inhibitor 77
COc1ccc(CNS(=O)(=O)/C=C/c2cc(C)ccc2CNC(=O)OC(C)(C)C)cc1	none (no result: NCOA1 inh, NCOA3 inh, NR5A2 inv ag, Gli-Sufu block)
CN(c1nc2ccccc2[nH]c1=O)C1CCCCC1	Gli-Sufu block 57
C#CCNC(=O)C[C@H]1C[C@@]2(C(=O)OC)C(=C[C@H](COCc3ccccc3)O[C@@H]2C)N(Cc2ccco2)C1=O	none (no result: NCOA1 inh, NCOA3 inh, NR5A2 inv ag, Gli-Sufu block)
CCOc1ccc2nc3cc(NCc4ccc(OC)cc4)ccc3c(N)c2c1	Gli-Sufu block 64 (no result: NR2F2 inh, NCOA2 inhibitor)
COC(=O)[C@@]12CCCCC3=C1N(CCC3)C(=O)[C@H]2CC(=O)N1CCCC1	none (no result: NCOA1 inh, NCOA3 inh, NR5A2 inv ag, Gli-Sufu block)
CCCS(=O)(=O)Nc1ccc(Nc2c3ccccc3nc3ccccc23)c(OC)c1	NCOA1 inh 66, NCOA3 inh 70, Gli-Sufu block 79
O=C(CSCCc1ccccn1)Nc1ccc(Br)cn1	none
COc1ccc(C(=O)/C(C#N)=N/Nc2ccc([N+](=O)[O-])cc2)cc1	Gli-Sufu block 69
C(=C\c1ccc2ccccc2n1)/c1ccccc1	none
CCC(=O)N1CCC(C(=O)NC2CCCc3ccccc32)CC1 (stereo unspecified)	none (no result: NCOA1 inh, NCOA3 inh, NR5A2 inv ag, Gli-Sufu block)
Cc1ccc2c(c1C)-c1c(ccc(C)c1C)C(=O)C2=O	Gli-Sufu block 64
O=c1ccc2ccccc2c2ccccc12	NCOA1 inh 64, NCOA3 inh 75, NCOA2 inhibitor 70, NR5A2 inv ag 93 (no result: Gli-Sufu block)
CCC[C@@H](CN1CCC[C@H]1CN1C(N)=NC[C@@H]1Cc1ccccc1)N1C[C@@H]([C@H](C)CC)N(CCCC2CCCC2)C1=N	Gli-Sufu block 61 (no result: NR2F2 inh, NCOA2 inhibitor)
Cc1oc(-c2ccc(Cl)cc2)nc1CN1CCC(C(=O)N2CCN(Cc3ccccc3)CC2)CC1	NR2F2 inh 39
CCCCCCCCCCCCCCCCn1cc[n+](CC(C)=O)c1	Gli-Sufu block 73 (no result: NR2F2 inh, NCOA2 inhibitor)
CC(C)(C)NC(=O)COC(=O)c1snc(C(=O)NC2CCCCC2)c1N	NR2F2 inh 67
COc1ccc(S(=O)(=O)NCC2CCCN(Cc3ccccc3Cl)C2)cc1 (stereo unspecified)	none
COc1ccc(-c2[nH]ncc2-c2ccc3c(c2)OCCO3)c(O)c1	NCOA1 inh 67, NCOA3 inh 65
Cn1c(N)c(C(=O)COC(=O)c2ccc(F)cc2Cl)c(=O)n(C)c1=O	none
CC(=NNC(=S)N1CCC1)c1ccccn1	Gli-Sufu block 89
CCn1c(SCC(=O)Nc2nc(-c3ccc(C)cc3)cs2)nnc1-c1ccccc1O	NR2F2 inh 48
COc1ccc(C(=O)c2ccc(CC(=O)O)s2)cc1	NCOA2 inhibitor 52
COc1cccc(/C=C2\CC3(OC(=O)C4CCCCC4)CCCN2C3)c1 (stereo unspecified)	none (no result: NCOA1 inh, NCOA3 inh, NR5A2 inv ag, Gli-Sufu block)
